Reference: PubChem BioAssay (EPA / NIEHS)
Active and inactive are the calls of the source. The calls were made as follows: active = hit-call score of the fitted dose curve at least 0.9, where 1 is the maximum; inactive = score below 0.9.

Assay: APR_HepG2_NuclearSize_72hr: Apredica 72-hour HepG2 Assay for Nuclear Size (AID 2282925)
Details: high-content imaging, actives raise or lower the signal
Description: APR_HepG2_72hr is a cell-based, multiplexed-readout assay that uses HepG2, a human liver cell line, with measurements taken at 72 hours after chemical dosing in a 384-well plate.APR_HepG2_NuclearSize_72hr is one of 10 assay component(s) measured or calculated from the APR_HepG2_72hr assay. It is designed to make measurements of cell phenotype, a form of morphology reporter, as detected with fluorescence intensity signals by HCS Fluorescent Imaging technology.Data from the assay component APR_HepG2_NuclearSize_72hr was analyzed into 1 assay endpoint. This assay endpoint, APR_HepG2_NuclearSize_72hr, was analyzed with bidirectional fitting relative to DMSO as the negative control and baseline of activity. Using a type of morphology reporter, measures of all nuclear dna for gain or loss-of-signal activity can be used to understand the signaling at the nuclear-level. Furthermore, this assay endpoint can be referred to as a primary readout, because this assay has produced multiple assay endpoints where this one serves a signaling function. To generalize the intended target to other relatable targets, this assay endpoint is annotated to the cell morphology intended target family, where the subfamily is organelle conformation.
Cells were treated with dimethyl sulfoxide (DMSO) as a solvent control at a final concentration of 0.5% v/v or with compounds in DMSO with a resulting final DMSO concentration of 0.5% v/v. Compound treatment was done at concentrations of 0.39, 0.78, 1.56, 3.12, 6.24, 12.5, 25, 50, 100, and 200 uM in duplicate on each plate. Cells were treated with compounds for 1, 24, or 72 hr. Carbonyl […] m-chloro-phenylhydrazone (CCCP) and taxol were used as positive controls for mitochondrial function and cytoskeletal stability, respectively; DMSO served as the negative control for this experiment. Cells were fixed by the direct addition of 50 uL formaldehyde in Hank's Balanced Salt Solution (HBSS) to a final concentration of 3.7%. After incubation in the fixation medium for 30 min at room temperature (293-298 K), cells were rinsed twice with HBSS and treated with cell permeabilization buffer (16 uL of 0.5% Triton X-100) for 10 min at room temperature (293-298 K) before labeling. For mitochondrial membrane potential and mitochondrial measurements, pre-fixed cells were incubated with 50 uL of MitoTracker Red CMXRos (Invitrogen) at a concentration of 250 nM for 30 min before fixation. In the remaining cases, post-fixed cells were labeled by incubation with a multiplexed mixture of primary antibodies in HBSS for 60 min at room temperature (293-298 K) to detect immunoreactivity of c-Jun (1:500), phospho-histone H3 (1:100), phospho-histone H2A.x (1:200), p53 (1:400), alpha-tubulin (1:200) and Hoechst 33342 (2 ug/mL). Cells were labeled for multiplexed imaging on two separate plates: a) Hoechst 33342, MitoTracker Red, phospho-histone H3, and alpha-tubulin, and b) Hoechst 33342, phospho-histone H2A.x, and c-Jun. A final rinse with HBSS (50 uL) was performed before analysis. The primary and secondary antibodies for the proteins were phospho-histone H3 (rabbit anti-phospho-histone H3 and FITC-donkey anti-rabbit IgG), phospho-histone H2A.x (mouse anti-phospho-histone H2A.x and FITC-donkey anti-mouse IgG), c-Jun (rabbit anti-phospho-c-Jun and Cy3-donkey anti-rabbit IgG), p53 (sheep anti-p53 and Cy5-donkey anti-sheep IgG), alpha-tubulin (mouse anti-alpha-tubulin and Cy5-donkey anti-mouse IgG). These antibodies are available as the CellCiphr HepG2 assay kit (Millipore).Digital images of each well were captured using a Cellomics ArrayScan VTI (Thermo Scientific Cellomics) (0.8 NA objective, 0.63x optical coupler, and XF-93 filter set) at 20x magnification. The images were acquired using the autofocus feature of the ArrayScan instrument, which entails the following steps. First, the camera focuses on channel 1 (Hoechst 33342), where nuclei are identified. Second, a Z offset of 1 um is used for capturing mitochondria (MitoTracker Red). […]

| SMILES | outcome |
| --- | --- |
| O=C(O)C1(c2ccc3c(c2)OC[C@H](Cc2ccc(-c4ccccc4)cc2)[C@H]3O)CCCC1 | inactive |
| O=C(N[C@H]1CN2CCC1CC2)c1ccc2c(c1)OCCO2 | inactive |
| OCCN(CCO)CCO | inactive |
| COc1ccccc1N | inactive |
| Clc1cccc(Cl)c1 | inactive |
| CC(C)O.CC(C)O.OCCN(CCO)CCO.OCCN(CCO)CCO.[Ti] | inactive |
| Oc1cc(Cl)c(Cl)cc1Cl | inactive |
| N#Cc1cccnc1 | inactive |
| CCCCCCCCCCCCc1cccc(S(=O)(=O)O)c1 | inactive |
| Clc1cccc(Cl)c1Cl | inactive |
| Cc1cc(C)cc(C)c1 | inactive |
| CC(C)(C)c1ccccc1O | inactive |
| CN(C)C(=S)S | inactive |
